# Key:
# Assay in all cases: DAPPL (digital affinity profiling via proximity ligation, sequencing); 10 mM Tris-HCl pH 7.5, 50 mM NaCl, 1 mM DTT, 4% glycerol, room temperature, 30 min; GST-TFs on glutathione beads, 16-mer random dsDNA library, 0.1% formaldehyde crosslink after washing; high values mean tight binding
# FLI1 = biological target: T1, FLI1 (Homo sapiens, UniProt Q01543 1-452); conditions: protein: recombinant; tags: N-terminal GST; dsDNA, one strand shown
# T1 sequence: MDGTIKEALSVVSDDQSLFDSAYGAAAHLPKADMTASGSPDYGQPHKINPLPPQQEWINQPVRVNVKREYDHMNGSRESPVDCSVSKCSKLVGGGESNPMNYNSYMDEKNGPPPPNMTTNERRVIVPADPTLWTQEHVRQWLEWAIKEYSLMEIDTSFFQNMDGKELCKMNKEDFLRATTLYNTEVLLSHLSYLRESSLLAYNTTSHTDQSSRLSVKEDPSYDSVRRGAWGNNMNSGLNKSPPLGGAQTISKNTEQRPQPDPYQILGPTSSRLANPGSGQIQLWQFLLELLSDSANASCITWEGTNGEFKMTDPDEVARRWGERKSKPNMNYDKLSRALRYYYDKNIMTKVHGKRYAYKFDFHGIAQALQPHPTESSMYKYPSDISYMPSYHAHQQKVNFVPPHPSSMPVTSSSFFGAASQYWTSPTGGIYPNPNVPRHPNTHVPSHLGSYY
# How it was run: (§1)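 Pools of DNA-barcoded human transcription factors, expressed in yeast as GST fusions on glutathione beads and combined with a tag-only sample, were incubated with 200 nmole of a 16-mer random double-stranded DNA library. Incubation took 30 min at room temperature in Tris/NaCl/DTT/glycerol buffer and was followed by washing, 0.1% formaldehyde crosslinking, proximity ligation (BsaI/T4 ligase, 1 h, 37 °C), PCR amplification and sequencing on an Illumina NextSeq500. Binding signal is the ratio of a hexamer's read frequency for a factor to its frequency for the tag-only sample.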
# ELK1 = biological target: T2, ELK1 (Homo sapiens, UniProt P19419 1-428); conditions: protein: recombinant; tags: N-terminal GST; dsDNA, one strand shown
# T2 sequence: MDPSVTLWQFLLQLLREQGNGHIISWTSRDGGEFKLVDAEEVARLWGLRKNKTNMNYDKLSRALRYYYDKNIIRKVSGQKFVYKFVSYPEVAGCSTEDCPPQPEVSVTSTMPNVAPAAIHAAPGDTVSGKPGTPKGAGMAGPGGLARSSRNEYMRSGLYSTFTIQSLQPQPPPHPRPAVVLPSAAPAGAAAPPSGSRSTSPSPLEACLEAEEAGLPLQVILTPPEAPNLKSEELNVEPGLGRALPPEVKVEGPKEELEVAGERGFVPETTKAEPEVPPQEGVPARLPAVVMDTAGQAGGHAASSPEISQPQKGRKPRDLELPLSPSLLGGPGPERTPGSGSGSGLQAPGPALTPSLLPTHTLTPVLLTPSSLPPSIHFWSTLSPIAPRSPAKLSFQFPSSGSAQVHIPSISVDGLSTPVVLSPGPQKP
# How it was run: as §1
# GABPA = biological target: T3, GABPA (Homo sapiens, UniProt Q06546 1-454); conditions: protein: recombinant; tags: N-terminal GST; dsDNA, one strand shown
# T3 sequence: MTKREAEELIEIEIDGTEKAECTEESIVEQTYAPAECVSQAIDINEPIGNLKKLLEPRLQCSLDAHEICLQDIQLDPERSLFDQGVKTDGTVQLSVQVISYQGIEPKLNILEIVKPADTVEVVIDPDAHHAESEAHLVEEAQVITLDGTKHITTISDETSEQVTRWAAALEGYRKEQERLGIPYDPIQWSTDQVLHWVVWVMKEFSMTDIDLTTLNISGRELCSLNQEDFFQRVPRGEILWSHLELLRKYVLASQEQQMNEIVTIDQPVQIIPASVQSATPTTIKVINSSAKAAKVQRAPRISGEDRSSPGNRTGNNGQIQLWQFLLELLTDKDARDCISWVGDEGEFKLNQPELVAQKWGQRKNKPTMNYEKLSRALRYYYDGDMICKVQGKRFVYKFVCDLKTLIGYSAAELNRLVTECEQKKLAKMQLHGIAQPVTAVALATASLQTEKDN
# How it was run: as §1
# ERG = biological target: T4, ERG (Homo sapiens, UniProt P11308 1-479); conditions: protein: recombinant; tags: N-terminal GST; dsDNA, one strand shown
# T4 sequence: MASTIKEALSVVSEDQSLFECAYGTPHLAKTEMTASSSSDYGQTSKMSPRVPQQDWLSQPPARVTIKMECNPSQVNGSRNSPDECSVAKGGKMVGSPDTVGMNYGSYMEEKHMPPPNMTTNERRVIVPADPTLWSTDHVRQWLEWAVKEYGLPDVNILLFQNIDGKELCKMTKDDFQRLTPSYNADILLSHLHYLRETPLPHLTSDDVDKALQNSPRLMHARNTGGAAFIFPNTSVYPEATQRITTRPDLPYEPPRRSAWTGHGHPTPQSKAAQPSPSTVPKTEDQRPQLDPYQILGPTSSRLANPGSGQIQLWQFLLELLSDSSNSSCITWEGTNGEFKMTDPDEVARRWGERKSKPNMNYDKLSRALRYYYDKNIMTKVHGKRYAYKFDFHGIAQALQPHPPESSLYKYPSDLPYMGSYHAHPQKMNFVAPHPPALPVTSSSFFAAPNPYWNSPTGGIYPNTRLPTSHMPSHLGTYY
# How it was run: as §1
# ELF1 = ELF1 (Homo sapiens, UniProt P32519 1-619); conditions: protein: recombinant; tags: N-terminal GST; dsDNA, one strand shown
# Sequence of ELF1 (P32519 whole entry): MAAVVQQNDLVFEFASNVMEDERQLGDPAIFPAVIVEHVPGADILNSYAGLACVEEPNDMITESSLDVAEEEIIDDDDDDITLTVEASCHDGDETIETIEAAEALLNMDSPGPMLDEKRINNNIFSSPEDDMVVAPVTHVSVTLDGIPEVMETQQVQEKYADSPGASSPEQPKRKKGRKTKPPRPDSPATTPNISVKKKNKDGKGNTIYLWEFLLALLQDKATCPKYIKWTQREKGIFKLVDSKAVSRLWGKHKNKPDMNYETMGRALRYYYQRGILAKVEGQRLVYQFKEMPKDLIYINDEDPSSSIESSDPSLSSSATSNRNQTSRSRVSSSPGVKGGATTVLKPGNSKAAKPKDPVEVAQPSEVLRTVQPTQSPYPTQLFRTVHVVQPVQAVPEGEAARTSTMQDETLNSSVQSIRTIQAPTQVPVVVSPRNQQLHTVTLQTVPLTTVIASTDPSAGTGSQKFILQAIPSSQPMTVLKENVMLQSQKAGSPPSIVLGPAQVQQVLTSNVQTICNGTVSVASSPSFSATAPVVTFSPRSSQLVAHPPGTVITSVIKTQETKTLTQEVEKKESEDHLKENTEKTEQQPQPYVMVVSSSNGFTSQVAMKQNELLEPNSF
# How it was run: as §1
# EHF = biological target: T5, EHF (Homo sapiens, UniProt Q9NZC4 1-300); conditions: protein: recombinant; tags: N-terminal GST; dsDNA, one strand shown
# T5 sequence: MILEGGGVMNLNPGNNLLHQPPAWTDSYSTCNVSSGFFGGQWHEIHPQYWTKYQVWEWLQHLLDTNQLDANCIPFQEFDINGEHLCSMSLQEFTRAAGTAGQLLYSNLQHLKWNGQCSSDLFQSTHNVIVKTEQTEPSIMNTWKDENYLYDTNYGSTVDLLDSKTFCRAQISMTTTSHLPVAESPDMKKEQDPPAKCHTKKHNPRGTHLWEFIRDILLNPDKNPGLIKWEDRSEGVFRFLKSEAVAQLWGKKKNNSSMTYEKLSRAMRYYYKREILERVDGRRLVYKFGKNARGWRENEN
# How it was run: as §1
# SPI1 = SPI1 (Homo sapiens, UniProt P17947 1-270); conditions: protein: recombinant; tags: N-terminal GST; dsDNA, one strand shown
# How it was run: as §1
# SPIB = SPIB (Homo sapiens, UniProt Q01892 1-262); conditions: protein: recombinant; tags: N-terminal GST; dsDNA, one strand shown
# Sequence of SPIB (Q01892 whole entry): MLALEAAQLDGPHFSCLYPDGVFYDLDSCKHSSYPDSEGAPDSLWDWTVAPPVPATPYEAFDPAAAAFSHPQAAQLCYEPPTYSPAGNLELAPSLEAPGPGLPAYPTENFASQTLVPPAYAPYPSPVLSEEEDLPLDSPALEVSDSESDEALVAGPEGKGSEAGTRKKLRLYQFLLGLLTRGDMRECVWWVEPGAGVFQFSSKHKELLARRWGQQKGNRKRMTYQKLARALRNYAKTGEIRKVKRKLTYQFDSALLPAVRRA
# How it was run: as §1
# FEV = biological target: T6, FEV (Homo sapiens, UniProt Q99581 1-238); conditions: protein: recombinant; tags: N-terminal GST; dsDNA, one strand shown
# T6 sequence: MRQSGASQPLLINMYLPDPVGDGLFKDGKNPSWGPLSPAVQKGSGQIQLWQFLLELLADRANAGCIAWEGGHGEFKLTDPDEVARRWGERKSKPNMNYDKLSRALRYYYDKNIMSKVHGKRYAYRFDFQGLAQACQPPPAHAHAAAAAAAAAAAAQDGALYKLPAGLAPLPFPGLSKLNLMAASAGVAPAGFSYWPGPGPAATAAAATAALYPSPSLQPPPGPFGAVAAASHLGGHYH
# How it was run: as §1
# ETV5 = ETV5 (Homo sapiens, UniProt P41161 1-510); conditions: protein: recombinant; tags: N-terminal GST; dsDNA, one strand shown
# Sequence of ETV5 (P41161 whole entry): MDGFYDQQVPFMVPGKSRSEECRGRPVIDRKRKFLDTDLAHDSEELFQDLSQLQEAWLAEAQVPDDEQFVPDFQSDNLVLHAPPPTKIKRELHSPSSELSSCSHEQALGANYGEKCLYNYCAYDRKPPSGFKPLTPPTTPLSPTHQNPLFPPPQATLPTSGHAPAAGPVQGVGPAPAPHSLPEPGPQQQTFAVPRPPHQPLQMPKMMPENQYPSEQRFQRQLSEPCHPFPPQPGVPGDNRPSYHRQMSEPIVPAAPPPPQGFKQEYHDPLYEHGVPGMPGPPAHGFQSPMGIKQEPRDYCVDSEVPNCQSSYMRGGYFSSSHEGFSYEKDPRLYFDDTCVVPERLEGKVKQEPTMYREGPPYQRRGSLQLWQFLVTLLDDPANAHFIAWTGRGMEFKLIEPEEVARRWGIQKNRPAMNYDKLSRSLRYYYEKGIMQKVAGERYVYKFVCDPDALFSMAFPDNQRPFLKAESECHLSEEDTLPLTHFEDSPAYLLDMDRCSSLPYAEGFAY
# How it was run: as §1
# HSF1 = HSF1 (Homo sapiens, UniProt Q00613 1-529); conditions: protein: recombinant; tags: N-terminal GST; chain copies: 3; dsDNA, one strand shown
# Sequence of HSF1 (Q00613 whole entry): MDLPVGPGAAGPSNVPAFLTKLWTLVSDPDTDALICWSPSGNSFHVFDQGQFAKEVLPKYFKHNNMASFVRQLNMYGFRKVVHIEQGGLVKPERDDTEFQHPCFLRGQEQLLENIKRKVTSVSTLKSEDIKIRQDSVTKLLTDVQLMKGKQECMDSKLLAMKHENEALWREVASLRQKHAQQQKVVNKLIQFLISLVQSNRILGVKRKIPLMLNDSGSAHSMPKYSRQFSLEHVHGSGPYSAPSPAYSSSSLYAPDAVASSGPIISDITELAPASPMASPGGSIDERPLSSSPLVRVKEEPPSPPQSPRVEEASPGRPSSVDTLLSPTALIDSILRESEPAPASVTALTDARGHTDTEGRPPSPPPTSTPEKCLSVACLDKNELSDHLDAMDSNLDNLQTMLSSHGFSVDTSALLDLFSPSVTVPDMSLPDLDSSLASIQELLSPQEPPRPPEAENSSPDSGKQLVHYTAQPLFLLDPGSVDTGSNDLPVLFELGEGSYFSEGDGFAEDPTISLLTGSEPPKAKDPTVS
# How it was run: as §1
# SPIC = biological target: T7, SPIC (Homo sapiens, UniProt Q8N5J4 1-248); conditions: protein: recombinant; tags: N-terminal GST; dsDNA, one strand shown
# T7 sequence: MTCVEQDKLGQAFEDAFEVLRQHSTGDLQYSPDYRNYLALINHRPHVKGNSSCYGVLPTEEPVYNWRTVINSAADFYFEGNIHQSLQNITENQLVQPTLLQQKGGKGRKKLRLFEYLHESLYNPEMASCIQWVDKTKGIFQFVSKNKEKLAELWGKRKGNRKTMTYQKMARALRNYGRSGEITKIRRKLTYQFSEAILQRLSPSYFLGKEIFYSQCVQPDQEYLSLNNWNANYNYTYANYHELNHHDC
# How it was run: as §1
# ELF4 = ELF4 (Homo sapiens, UniProt Q99607 1-663); conditions: protein: recombinant; tags: N-terminal GST; dsDNA, one strand shown
# Sequence of ELF4 (Q99607 whole entry): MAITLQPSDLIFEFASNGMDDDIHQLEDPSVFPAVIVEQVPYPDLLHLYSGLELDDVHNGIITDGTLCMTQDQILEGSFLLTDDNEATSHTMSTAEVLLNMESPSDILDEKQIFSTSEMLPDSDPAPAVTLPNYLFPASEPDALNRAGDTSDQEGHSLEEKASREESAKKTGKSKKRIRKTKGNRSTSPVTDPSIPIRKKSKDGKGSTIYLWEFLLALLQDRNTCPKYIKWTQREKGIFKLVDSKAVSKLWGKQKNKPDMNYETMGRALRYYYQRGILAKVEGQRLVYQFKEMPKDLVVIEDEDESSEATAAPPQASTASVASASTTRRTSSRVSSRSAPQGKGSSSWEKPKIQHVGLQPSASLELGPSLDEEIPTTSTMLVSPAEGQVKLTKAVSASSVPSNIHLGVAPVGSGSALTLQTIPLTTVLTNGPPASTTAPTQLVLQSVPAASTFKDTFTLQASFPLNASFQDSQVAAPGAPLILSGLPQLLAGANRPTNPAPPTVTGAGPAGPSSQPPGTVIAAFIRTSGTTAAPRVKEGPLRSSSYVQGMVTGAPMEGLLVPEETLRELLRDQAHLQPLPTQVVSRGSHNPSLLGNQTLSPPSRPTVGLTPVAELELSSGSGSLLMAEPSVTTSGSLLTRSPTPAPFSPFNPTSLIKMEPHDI
# How it was run: as §1
# ELK4 = biological target: T8, ELK4 (Homo sapiens, UniProt P28324-2 1-405); conditions: protein: recombinant; tags: N-terminal GST; dsDNA, one strand shown
# T8 sequence: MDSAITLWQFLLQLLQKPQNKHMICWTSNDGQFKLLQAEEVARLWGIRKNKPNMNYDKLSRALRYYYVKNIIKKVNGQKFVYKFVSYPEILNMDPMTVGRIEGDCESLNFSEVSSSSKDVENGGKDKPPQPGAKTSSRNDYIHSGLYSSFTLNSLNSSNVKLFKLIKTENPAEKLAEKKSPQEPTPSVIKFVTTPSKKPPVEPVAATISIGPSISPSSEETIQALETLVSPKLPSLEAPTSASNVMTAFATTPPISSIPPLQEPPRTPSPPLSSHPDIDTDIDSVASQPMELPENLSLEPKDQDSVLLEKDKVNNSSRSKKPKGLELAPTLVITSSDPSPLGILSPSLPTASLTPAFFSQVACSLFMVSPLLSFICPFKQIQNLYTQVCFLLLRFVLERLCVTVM
# How it was run: as §1
# ETV2 = biological target: T9, ETV2 (Homo sapiens, UniProt O00321 1-342); conditions: protein: recombinant; tags: N-terminal GST; dsDNA, one strand shown
# T9 sequence: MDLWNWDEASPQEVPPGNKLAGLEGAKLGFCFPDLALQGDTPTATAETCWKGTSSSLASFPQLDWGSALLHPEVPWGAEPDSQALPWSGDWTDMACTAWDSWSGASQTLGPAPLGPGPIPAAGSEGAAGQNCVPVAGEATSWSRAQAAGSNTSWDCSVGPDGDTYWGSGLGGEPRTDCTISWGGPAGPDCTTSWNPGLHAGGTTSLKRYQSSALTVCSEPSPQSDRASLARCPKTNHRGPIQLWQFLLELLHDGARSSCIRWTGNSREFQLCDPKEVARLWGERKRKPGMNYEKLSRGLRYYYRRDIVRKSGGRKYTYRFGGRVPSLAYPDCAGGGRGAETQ
# How it was run: as §1
# ELF3 = biological target: T10, ELF3 (Homo sapiens, UniProt P78545 1-371); conditions: protein: recombinant; tags: N-terminal GST; dsDNA, one strand shown
# T10 sequence: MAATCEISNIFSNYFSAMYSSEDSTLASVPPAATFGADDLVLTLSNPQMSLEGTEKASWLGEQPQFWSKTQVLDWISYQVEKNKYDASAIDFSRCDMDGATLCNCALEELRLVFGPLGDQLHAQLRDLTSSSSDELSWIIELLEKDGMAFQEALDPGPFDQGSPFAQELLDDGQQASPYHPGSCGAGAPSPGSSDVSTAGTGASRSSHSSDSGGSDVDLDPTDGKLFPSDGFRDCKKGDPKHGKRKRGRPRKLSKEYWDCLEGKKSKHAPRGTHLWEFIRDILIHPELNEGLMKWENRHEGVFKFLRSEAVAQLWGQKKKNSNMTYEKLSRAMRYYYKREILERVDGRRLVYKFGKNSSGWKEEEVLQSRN
# How it was run: as §1
# CRX = CRX (Homo sapiens, UniProt O43186 1-299); conditions: protein: recombinant; tags: N-terminal GST; dsDNA, one strand shown
# Sequence of CRX (O43186 whole entry): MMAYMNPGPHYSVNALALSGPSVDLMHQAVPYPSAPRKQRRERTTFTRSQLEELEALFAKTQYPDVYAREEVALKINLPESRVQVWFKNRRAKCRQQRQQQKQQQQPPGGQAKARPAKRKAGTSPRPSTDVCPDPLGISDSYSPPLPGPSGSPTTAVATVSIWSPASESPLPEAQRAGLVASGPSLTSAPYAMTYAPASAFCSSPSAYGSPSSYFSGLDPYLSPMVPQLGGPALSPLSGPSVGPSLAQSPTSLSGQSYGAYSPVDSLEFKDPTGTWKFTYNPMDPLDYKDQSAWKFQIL
# How it was run: as §1
# ETV1 = ETV1 (Homo sapiens, UniProt P50549 1-477); conditions: protein: recombinant; tags: N-terminal GST; dsDNA, one strand shown
# Sequence of ETV1 (P50549 whole entry): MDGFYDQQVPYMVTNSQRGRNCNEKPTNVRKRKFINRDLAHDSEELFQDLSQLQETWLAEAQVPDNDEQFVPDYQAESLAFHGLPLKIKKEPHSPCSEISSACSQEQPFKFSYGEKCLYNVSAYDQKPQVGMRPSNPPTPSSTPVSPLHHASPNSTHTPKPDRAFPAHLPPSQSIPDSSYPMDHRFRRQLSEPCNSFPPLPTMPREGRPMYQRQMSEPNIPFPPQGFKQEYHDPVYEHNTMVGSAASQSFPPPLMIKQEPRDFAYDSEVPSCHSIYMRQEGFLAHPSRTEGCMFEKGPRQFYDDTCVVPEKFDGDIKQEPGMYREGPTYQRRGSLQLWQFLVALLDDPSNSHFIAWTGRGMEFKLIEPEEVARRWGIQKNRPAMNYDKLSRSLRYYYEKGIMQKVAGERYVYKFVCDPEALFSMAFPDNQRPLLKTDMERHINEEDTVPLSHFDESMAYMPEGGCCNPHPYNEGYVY
# How it was run: as §1
sequence,measurement,setting,value
GCTGAA,binding signal,FLI1,"1.14 fold enrichment (6-mer frequency, TF over GST control)"
same,binding signal,ELK1,"1.09 fold enrichment (6-mer frequency, TF over GST control)"
same,binding signal,GABPA,"1.14 fold enrichment (6-mer frequency, TF over GST control)"
same,binding signal,ERG,"1.03 fold enrichment (6-mer frequency, TF over GST control)"
same,binding signal,ELF1,"1.16 fold enrichment (6-mer frequency, TF over GST control)"
same,binding signal,EHF,"1.1 fold enrichment (6-mer frequency, TF over GST control)"
same,binding signal,SPI1,"1.06 fold enrichment (6-mer frequency, TF over GST control)"
same,binding signal,SPIB,"1.11 fold enrichment (6-mer frequency, TF over GST control)"
same,binding signal,FEV,"1.03 fold enrichment (6-mer frequency, TF over GST control)"
same,binding signal,ETV5,"1.16 fold enrichment (6-mer frequency, TF over GST control)"
same,binding signal,HSF1,"1.04 fold enrichment (6-mer frequency, TF over GST control)"
same,binding signal,SPIC,"1.31 fold enrichment (6-mer frequency, TF over GST control)"
same,binding signal,ELF4,"1.1 fold enrichment (6-mer frequency, TF over GST control)"
same,binding signal,ELK4,"1.23 fold enrichment (6-mer frequency, TF over GST control)"
same,binding signal,ETV2,"1.21 fold enrichment (6-mer frequency, TF over GST control)"
same,binding signal,ELF3,"1.18 fold enrichment (6-mer frequency, TF over GST control)"
same,binding signal,CRX,"1.05 fold enrichment (6-mer frequency, TF over GST control)"
same,binding signal,ETV1,"1.05 fold enrichment (6-mer frequency, TF over GST control)"

# From article PMC7862700, “An all-to-all approach to the identification of sequence-specific readers for epigenetic DNA modifications on cytosine”
